This is an account of results in PubChem BioAssay AID602410 (Johns Hopkins Ion Channel Center, 2012).

Hit rate of the full screen: of about 340,000 compounds, about 2,800 (0.82%) were called active.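 Rule for the calls: active = B-score under library mean minus 4 SD, starting fluorescence ratio at most library mean plus 5 SD; inactive = the rest.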 What follows is part of a selection rich in actives, with near analogues and random picks from the rest.

For this experiment, the target named is Potassium channel subfamily K member 3 (Homo sapiens) (UniProt O14649). The experiment in a line: human KCNK3 channel inhibitors, primary screen, CHO cells, FluxOR thallium flux, B-score (AID 602410).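 For B-score: more negative B-score means stronger inhibition of thallium flux through KCNK3.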 The following applies: FluxOR fluorescence, at 10 µM; active compounds read low.
Potassium channel subfamily K member 3 (Homo sapiens), sequence (O14649 whole entry, looked up): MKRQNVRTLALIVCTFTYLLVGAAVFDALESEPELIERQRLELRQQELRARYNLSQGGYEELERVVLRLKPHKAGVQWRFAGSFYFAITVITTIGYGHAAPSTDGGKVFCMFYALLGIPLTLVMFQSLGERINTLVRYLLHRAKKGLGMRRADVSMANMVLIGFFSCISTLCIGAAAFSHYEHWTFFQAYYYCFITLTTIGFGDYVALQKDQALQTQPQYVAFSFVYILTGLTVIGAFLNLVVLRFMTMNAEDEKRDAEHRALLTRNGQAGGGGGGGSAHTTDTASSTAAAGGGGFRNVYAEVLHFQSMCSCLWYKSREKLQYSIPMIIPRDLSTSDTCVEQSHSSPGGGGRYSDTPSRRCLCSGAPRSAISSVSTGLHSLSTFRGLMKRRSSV
As to `COc1ccc(-c2cc(C(=O)N(C)CC(=O)Nc3ccccc3Cl)c3ccccc3n2)cc1OC`, the B-score entry is “inactive”.
In the case of `CCN(CC(=O)NCc1ccc(Cl)cc1)C(=O)CSc1ccccc1` it was “inactive”; in that of `CN(CCC(=O)Nc1cc(S(=O)(=O)N(C)C)ccc1Cl)CC(=O)Nc1ccc(F)cc1`, -16.6 (active); in that of `O=C(NC(=S)N1CCN(Cc2ccccc2)CC1)c1ccccc1`, “inactive”.
Under `COc1ccc2c(Cl)c(C(=O)NCc3ccco3)sc2c1` stands “inactive”.
Under `FC(F)(F)c1cccc(N/N=C/c2ccccc2)c1` stands “inactive”; under `N#Cc1c(NC(=O)CSc2nc3ccccc3c(=O)n2Cc2ccco2)sc2c1CCCC2`, “inactive”; under `CCc1cc(C(N)=O)c(NC(=O)c2ccc(OC)cc2)s1`, “inactive”.
Regarding `CC1CCN(S(=O)(=O)c2ccc(NC(=O)C3CC(=O)N(c4ccccc4)C3)cc2)CC1` (stereo not given), the B-score result is “inactive”.
As to `CCC(C(=O)NCCC(C)C)N(Cc1ccccc1Cl)C(=O)c1snc(C(N)=O)c1N` (stereo not given), the B-score entry is “inactive”.
In the case of `CS(=O)(=O)c1ccc(-c2nnn(CC(=O)Nc3ccc4c(c3)OCCO4)n2)cc1` it was “inactive”.
Under `CC[n+]1cc(C)ccc1/C=C/c1ccc(N(C)C)cc1` stands -8.95 (active); under `CC(C)(C)C(=O)Nc1c(Br)c(C2CC2)nn1-c1ccccc1`, “inactive”; under `Cc1ccc(SCC(=O)Nc2ccc3c(c2)OCCO3)cc1`, “inactive”.
On to `CC(Oc1cccc(NC(=O)c2cccs2)c1)C(=O)c1ccccc1` (stereo not given), for which the B-score is -11.3 (active).
Under `Cc1cc(OCCCN2CCN(Cc3ccccc3)CC2)ccc1[N+](=O)[O-]` stands “inactive”; under `O=C(CN(CC1CCCO1)C(=O)CNS(=O)(=O)c1ccc(Cl)cc1)NCc1ccccc1` (stereo not given), “inactive”; under `CCOc1ccc(NC(=O)c2ccccc2NS(C)(=O)=O)cc1`, “inactive”.
Under `COc1ccc(C(C(=O)NC(C)(C)C)N(C(=O)Cn2nnc3ccccc32)c2ccc(C(C)=O)cc2)cc1O` (stereo not given) stands “inactive”.
Under `CCN(CC)CCN(C(=O)c1cc(Cl)sc1Cl)c1nc2cc3c(cc2s1)OCO3` stands -8.98 (active); under `CC(=O)Nc1ccc(NC(=O)C(C)OC(=O)c2ccccc2C(=O)c2ccc(Cl)c([N+](=O)[O-])c2)cc1` (stereo not given), “inactive”.
Take `O=C(c1cccc(S(=O)(=O)Nc2ccccc2Cl)c1)N1CCN(C(=O)c2ccco2)CC1`: the B-score entry is “inactive”.
Under `CCCCCc1nnc(NC(=O)c2ccc(=O)n(C)n2)s1` stands “inactive”.
In the case of `O=C(CNC(=O)c1ccc(Br)o1)Nc1ccccc1`, the B-score entry was “inactive”.
Under `Cc1ccc2nc(COc3ccc(N(C)S(=O)(=O)c4ccccc4)cc3)cc(=O)n2c1` stands “inactive”.
Consider `CCOc1ccc2[nH]c(=O)c(CN(Cc3nnnn3Cc3ccccc3)CC3CCCO3)cc2c1` (stereo not given), for which the B-score result was “inactive”.
Regarding `COc1ccccc1NC(=O)CN(c1ccccc1OC)S(=O)(=O)c1ccccc1`, the B-score result was “inactive”.
In the case of `COc1ccccc1-n1c(=S)[nH]c2c(sc(=S)n2-c2ccc(C)cc2C)c1=O` it was “inactive”; in that of `CCCCc1ccc(NC(=O)NCc2cccnc2)cc1`, “inactive”; in that of `COC(=O)c1cccc(-n2[nH]nnc2=S)c1`, “inactive”.
Under `COc1cccc(/C=N/Nc2ccc(S(=O)(=O)Nc3ccccc3C(=O)O)cc2[N+](=O)[O-])c1O` stands “inactive”; under `O=C(Cc1ccc(S(=O)(=O)N2CCOCC2)s1)Nc1ccc(Br)c(C(F)(F)F)c1`, -9.72 (active).
For the compound `CC(C)[C@H](NC(=O)Nc1ccc(S(N)(=O)=O)cc1)C(=O)O`, the B-score entry was “inactive”.
For the compound `CCOc1ccc(OCC)c(NC(=O)C(NS(=O)(=O)c2ccc3c(c2)oc(=O)n3C)C(C)C)c1` (stereo not given), the B-score entry was “inactive”.
In the case of `CCOC(=O)CNC(=O)CSc1ccc2nnc(-c3cccnc3)n2n1` it was “inactive”; in that of `COc1ccc(Cl)cc1NC(=O)C(C)N1CCc2ccccc21` (stereo not given), -8.75 (active).
Turning to `Cc1nc2cccnc2nc1C`, the B-score result was “inactive”.
Turning to `Cc1ccc(C)c(S(=O)(=O)Nc2cccc(-n3cnnn3)c2)c1`, the B-score entry is “inactive”.
For the compound `O=C(CC1NCCNC1=O)Nc1cc(Cl)cc(Cl)c1` (stereo not given), the B-score result is “inactive”.
In the case of `O=C(c1cc(-c2cccc(O)c2)on1)N1CCc2ccccc2C1` it was “inactive”; in that of `COCCNc1cc(-c2ccccc2)nc2cc(-c3cccc(F)c3)nn12`, -8.74 (active); in that of `CCC(C)(C)NC(=O)/C=C/c1cc(OC)c(OC)c(S(=O)(=O)N2CCc3ccccc32)c1`, “inactive”.
Under `CCOC(=O)c1cc2cc(-c3c(C(=O)OCC)oc4cc(O)cc(O)c4c3=O)ccc2o1` stands -9.55 (active); under `C=CCNC(=O)c1ccccc1NC(=O)c1ccc(Cl)c(S(=O)(=O)Nc2cccc(C)c2C)c1`, “inactive”.
Take `CC(C)c1cc(C(=O)N/N=C/c2ccoc2)c(O)c(C(C)C)c1`: the B-score was -10.5 (active).
Turning to `CC(C)(CCl)C(=O)Nc1ccc(Sc2ccc(F)cc2)cc1`, the B-score is -12 (active).
Under `CC(NCC(=O)Nc1cc(Cl)cc(Cl)c1)c1ccccc1` (stereo not given) stands “inactive”; under `Cn1c(SCC(=O)N2CCCC2)nnc1-c1cccs1`, “inactive”.
In the case of `O=C(C1CC(=O)N(c2ccc(Br)cc2)C1)N1CCCC1` (stereo not given) it was “inactive”; in that of `O=C(CCNS(=O)(=O)c1ccccc1C(F)(F)F)NCc1ccc2c(c1)OCO2`, “inactive”; in that of `O=C(N/N=C/c1cccc(OCc2ccccc2)c1)c1ccc(Br)o1`, -9.25 (active).
Under `CC(=O)N1CCCc2cc(S(=O)(=O)CCC(=O)N3CCN(c4ccccc4)CC3)ccc21` stands “inactive”; under `CN(C(=O)CSc1nnc(-c2ccc(C(C)(C)C)cc2)n1C)C1CCS(=O)(=O)C1` (stereo not given), “inactive”; under `COc1ccc(C(=O)c2c3ccc([N+](=O)[O-])cc3[n+]([O-])n2CCCN)cc1`, “inactive”.
Consider `CC(=O)Nc1ccc(S(=O)(=O)NCCC(=O)N2CCN(c3ccccc3Cl)CC2)cc1`, for which the B-score entry is “inactive”.
Under `COC(=O)[C@@H]1CC(O)CN1C(=O)C12CC3CC(CC(C3)C1)C2` (stereo not given in full) stands “inactive”; under `Cc1ccc(CN(C)Cc2cc(=O)oc3cc(C)c(Cl)cc23)cc1`, “inactive”; under `CC(=O)Nc1ccccc1OC(C)C(=O)N1CCC(C)CC1` (stereo not given), “inactive”.
For the compound `COc1ccc(C(=O)CSc2nnnn2C)c(OC)c1`, the B-score entry is “inactive”.
In the case of `N#Cc1ccc(S(=O)(=O)NCC(=O)OCC(=O)NCCc2ccccc2)cc1` it was -11.3 (active).
Under `CCOc1ccc(C(CC(=O)O)NC(=O)C23CC4CC(CC(C4)C2)C3)cc1OC` (stereo not given) stands “inactive”.
For the compound `O=C(COC(=O)Cc1ccccc1F)NCCc1ccccc1`, the B-score entry was “inactive”.
Under `CN1c2ccc(C=O)c3c(C=O)ccc(c23)N(C)C1(C)C` stands -11.3 (active).
Under `COc1ccc(NC(=O)c2sc3nc(C)nc(N4CCN(c5ccccn5)CC4)c3c2C)c(OC)c1` stands “inactive”; under `COC(=O)c1ccc2c(=O)n(CCN3CCOCC3)c(SCC(=O)Nc3cccc(OC)c3)nc2c1`, “inactive”; under `COc1ccc(CNCCCn2cnc3c(OCc4ccccc4)ncnc32)cc1`, “inactive”.
In the case of `Cc1cccc(C(=O)N2CCN(S(=O)(=O)N3CCCCC3)CC2)c1` it was “inactive”; in that of `O=C(NN=C1CCC(=NNC(=O)c2cccnc2)CC1)c1cccnc1`, “inactive”.
For the compound `COc1ccccc1C(c1nnnn1C(C)(C)C)N1CCN(Cc2ccccc2)CC1` (stereo not given), the B-score is -8.94 (active).
Under `Nc1nnc(SCC(=O)NCC(=O)Nc2ccc(F)c(F)c2F)s1` stands “inactive”.
In the case of `Cc1ccc(S(=O)(=O)NCc2cn3ccsc3n2)c(C)c1`, the B-score is -20.8 (active).
Under `CC(Nc1nc(N2CCOCC2)nc2ccccc12)c1ccccc1` (stereo not given) stands “inactive”; under `COc1ccccc1N1CCC(N2CCN(CC(C)(C)C)C(CCO)C2)CC1` (stereo not given), “inactive”.
Under `COC(=O)c1nc(NC(=O)c2ccc(C(C)(C)C)cc2)n[nH]1` stands “inactive”; under `CSc1cccc(NC(=S)N(C(C)C)C(C)c2ccccn2)c1` (stereo not given), -10.1 (active).
With `O=C(Nc1ccc2c(c1)OCCO2)c1ccc(Cl)c(S(=O)(=O)N2CCCCC2)c1`, the B-score entry is “inactive”.
In the case of `C=CCNC(=O)C1CC2c3ccccc3C1c1ccccc12` (stereo not given) it was “inactive”.
In the case of `C=CCN(C(=O)c1cc(C)cc(C)c1)C1(C(=O)Nc2ccccc2)CCN(C(C)C)CC1` it was -9.18 (active).
On to `CN(C(=O)Cn1nnc(-c2ccc(F)cc2)n1)C1CCS(=O)(=O)C1` (stereo not given), for which the B-score entry is “inactive”.
In the case of `CCCCc1nc2ccccc2c(NC(=O)CN2CCN(C)CC2)c1CCC`, the B-score entry was “inactive”.
In the case of `COC(=O)c1ccccc1Sc1c(/C=N/OCc2ccc(Cl)cc2)c(C(F)(F)F)nn1C` it was “inactive”; in that of `O=C1c2ccccc2C2=Nc3ccccc3SC(c3ccccc3F)C12` (stereo not given), -12.4 (active); in that of `CC1=C[C@H]2Cc3cc(C)cc(C)c3S(=O)(=O)[C@@H]2C=C1`, “inactive”.
Under `O=C(Nc1ccncc1)Nc1ccc(F)cc1` stands “inactive”.
Under `O=C(Nc1cc(=O)[nH]c2ncnn12)c1ccccc1Cl` stands “inactive”.
Take `O=C(COc1ccccc1F)Nc1nc(-c2ccccn2)cs1`: the B-score result is “inactive”.
In the case of `FC(F)(F)c1cc(-c2cccs2)nc(NCc2ccco2)n1` it was “inactive”; in that of `COc1ccc(-c2nc(CN3CCN(c4ncccn4)CC3)c(C)o2)cc1C`, “inactive”.
In the case of `O=S(=O)(c1cccc(-c2cn3ccccc3n2)c1)N1CCCC1` it was “inactive”; in that of `c1ccc2c(NC3C4CC5CC(C4)CC3C5)nc(N3CCOCC3)nc2c1` (stereo not given), -9.5 (active).
Regarding `CCCCCC(O)c1cccc(OCc2ccc3ccccc3n2)c1` (stereo not given), the B-score was -9.81 (active).
Under `O=C(NCCCO)c1cc2c([nH]c3ccccc32)c(-c2ccc(F)cc2)n1` stands “inactive”.
Under `CC(=O)c1c(C)c[nH]c1C` stands “inactive”; under `C=CCOc1cccc(C2C(C(=O)c3ccc(C)o3)=C(O)C(=O)N2c2nnc(C)s2)c1` (stereo not given), “inactive”; under `Cc1ccccc1C(OCC(O)CN1CCCCC1CCO)c1ccccc1` (stereo not given), “inactive”.
On to `COc1ccc(OCCNS(=O)(=O)Cc2ccccc2)cc1`, for which the B-score entry was “inactive”.
As for `C=CCn1c(SCc2cc(C(=O)OC)c(C)o2)nnc1-c1ccncc1`, the B-score entry is “inactive”.
In the case of `Cc1nc2ccccc2c(=O)n1NC(=O)c1ccc(Cl)c([N+](=O)[O-])c1`, the B-score result was “inactive”.
In the case of `O=[N+]([O-])c1cc2ccccc2nc1-c1ccccc1` it was “inactive”; in that of `CCOc1ccc(C2c3[nH]c4ccccc4c3CCN2Cc2cn(CC)nc2C)cc1` (stereo not given), “inactive”.
In the case of `C=CCn1c(SCc2ccc(C(=O)NCCO)cc2)nc2ccccc2c1=O` it was “inactive”.
Under `O=C(Nc1ccccc1)O/N=C1\CCCCC1c1ccc([N+](=O)[O-])cc1[N+](=O)[O-]` (stereo not given) stands -9.88 (active).
As to `C/C(=N/NC(=O)c1ccn(C)n1)c1ccncc1`, the B-score entry was “inactive”.
For `FC(F)(F)c1cccc(NC(=S)Nc2cccc(Cl)c2)c1`, the B-score was -10.9 (active).
Under `Cc1nc(N2CCC(C)CC2)c2c(C)c(C(=O)Nc3cc(F)ccc3C)sc2n1` stands “inactive”; under `Cc1cc(C)cc(NC(=S)NCCc2c[nH]c3ccccc23)c1`, “inactive”.
In the case of `CCc1nnc(NC(=O)c2cc(S(=O)(=O)N3CCCCC3)ccc2C)s1` it was “inactive”.
As to `COCCCNCCOCCOc1ccc(Cl)cc1Br`, the B-score result was “inactive”.
Regarding `O=C(N/N=C/c1ccoc1)c1ccc(Cl)cc1Cl`, the B-score entry was “inactive”.
In the case of `CCOC(=O)C1CCCN(C(=O)C2CCN(S(=O)(=O)c3ccc(Cl)c(C(F)(F)F)c3)CC2)C1` (stereo not given) it was “inactive”.
